PubChem BioAssay (NCI)
About 79,000 compounds went through this panel and 15% of them were active in at least one assay; those are over-represented in the sample as a whole. Activity calls are given as the source filed them. Rule as the data show it: active = growth inhibition above about 70%; inactive = the rest.

Tests used:
[1] = NCI Yeast Anticancer Drug Screen. Data for the wt1 strain (AID 149);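 also: 0% = growth of vehicle-treated wt1 cultures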; settings: S. cerevisiae wt1 strain (SPY 50644) growth inhibition, stronger effect = higher value
Outline: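 Each compound is tested on wt1 yeast and the loss of growth versus vehicle gives the inhibition value.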

[2] = NCI Yeast Anticancer Drug Screen. Data for the rad50EPP+ strain (AID 151);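 also: 0% = growth of vehicle-treated control cultures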; settings: S. cerevisiae rad50 mutant strain, stronger effect = higher value
Outline: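 Strain rad50EPP+; compound exposure; % growth inhibition vs vehicle.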

[3] = NCI Yeast Anticancer Drug Screen. Data for the mgt1 strain (AID 153); settings: S. cerevisiae mgt1 mutant growth inhibition, stronger effect = higher value
Outline: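 Read-out: yeast growth inhibition vs vehicle control. Strain mgt1, drawn from a panel altered in DNA damage repair or cell cycle control.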

[4] = NCI Yeast Anticancer Drug Screen. Data for the rad50 strain (AID 155);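 also: 0% = growth of vehicle-only cultures of the same strain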; settings: S. cerevisiae rad50 strain growth inhibition, stronger effect = higher value
Outline: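 Vehicle-treated cultures provide the reference for the growth inhibition reported for compound-exposed, repair-deficient yeast.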

[5] = NCI Yeast Anticancer Drug Screen. Data for the mec2-1 strain (AID 157); settings: S. cerevisiae mec2-1 strain, stronger effect = higher value
Outline: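 Cells of the genetically defined mec2-1 yeast strain are incubated with test compound. Inhibition of growth is calculated against vehicle-treated controls.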

[6] = NCI Yeast Anticancer Drug Screen. Data for the rad14 strain (AID 159);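 also: 0% = growth of vehicle-treated control cultures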; settings: S. cerevisiae rad14 strain growth inhibition, stronger effect = higher value
Outline: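 Inhibition of growth is reported for a repair-deficient yeast mutant following compound treatment, calculated relative to cultures that received vehicle.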

[7] = NCI Yeast Anticancer Drug Screen. Data for the sgs1 mgt1 strain (AID 161);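 also: 0% = growth of cultures given vehicle only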; settings: S. cerevisiae sgs1 mgt1 strain, stronger effect = higher value
Outline: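 Inhibition of yeast growth, normalised to vehicle-treated controls, is reported for a strain bearing genetic alterations in DNA damage repair.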

[8] = NCI Yeast Anticancer Drug Screen. Data for the CLN2oe strain (AID 163);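 also: 0% = growth of vehicle-only control cultures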; settings: S. cerevisiae CLN2oe strain, stronger effect = higher value
Outline: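 Strain altered in cell-cycle control, incubated with compound; growth compared to solvent-treated controls.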

[9] = NCI Yeast Anticancer Drug Screen. Data for the cln2 rad14 strain (AID 165);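 also: 0% = growth equal to vehicle treated cultures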; settings: S. cerevisiae cln2 rad14 strain, stronger effect = higher value
Outline: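 The screen exposed genetically defined yeast (cln2 rad14) to test compounds and scored growth inhibition relative to vehicle-treated controls.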

[10] = NCI Yeast Anticancer Drug Screen. Data for the bub3 strain (AID 167); settings: S. cerevisiae bub3 mutant strain, stronger effect = higher value
Outline: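 Mutant yeast screening strain plus compound; vehicle-treated cultures serve as the 0% inhibition reference.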

[11] = NCI Yeast Anticancer Drug Screen. Data for the wt2 strain (AID 169); settings: S. cerevisiae wt2 strain growth inhibition, stronger effect = higher value
Outline: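 Steps: yeast strain treated with compound; growth recorded; inhibition calculated relative to cultures given vehicle alone.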

[12] = NCI Yeast Anticancer Drug Screen. Data for the mlh1 strain (AID 171);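 also: 0% = growth of vehicle-treated control cultures of the same strain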; settings: S. cerevisiae mlh1 strain growth inhibition, stronger effect = higher value
Outline: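 Yeast screen: mutant strain plus compound, growth scored against vehicle control wells.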

[13] = NCI Yeast Anticancer Drug Screen. Data for the sgs1 strain (AID 173);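 also: 0% = growth of vehicle-only control cultures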; settings: S. cerevisiae sgs1 mutant, stronger effect = higher value
Outline: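 Inhibition of yeast growth served as the measure. The mutant strain was treated with each compound, and growth was normalised to cultures receiving vehicle alone.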

[14] = NCI Yeast Anticancer Drug Screen. Data for the rad18 strain (AID 177); settings: S. cerevisiae rad18 mutant growth inhibition, stronger effect = higher value
Outline: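 Inhibition values reflect reduced yeast growth compared with vehicle-treated controls, using a strain engineered with a DNA damage repair defect.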

[15] = NCI Yeast Anticancer Drug Screen. Data for the mlh1 rad18 strain (AID 175); settings: S. cerevisiae mlh1 rad18 strain growth inhibition, stronger effect = higher value
Outline: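 Compound-treated yeast growth, normalised to vehicle controls. Strain bears defined DNA repair mutations.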

[16] = at 5.0 µM (retest, dose inferred, filed as 0.5)
[17] = at 50.0 µM (retest, dose inferred, filed as 5.0)

Measured: growth inhibition

CCSc1c2ccccc2c(-c2nc(F)nc(F)n2)n1CCc1ccccc1
active: [1]; at 33.0 µM 80% | [1]; at 100.0 µM 97% | [3]; at 33.0 µM 81% | [3]; at 100.0 µM 97% | [4]; at 33.0 µM 72% | [4]; at 50.0 µM 87% | [4]; at 100.0 µM 96% | [5]; at 33.0 µM 78% | [5]; at 50.0 µM 80.7% | [5]; at 100.0 µM 98% | [6]; at 33.0 µM 84% | [6]; at 100.0 µM 97% | [7]; [17] 70% | [7]; at 50.0 µM 87.7% | [8]; at 33.0 µM 89% | [8]; at 100.0 µM 97% | [9]; [17] 70% | [9]; at 50.0 µM 86.6% | [10]; at 33.0 µM 82% | [10]; [17] 88% | [10]; at 50.0 µM 86% | [10]; at 100.0 µM 97% | [11]; at 33.0 µM 77% | [11]; at 100.0 µM 98% | [12]; at 33.0 µM 75% | [12]; at 100.0 µM 97% | [13]; at 33.0 µM 79% | [13]; at 100.0 µM 98% | [14]; at 33.0 µM 75% | [14]; at 100.0 µM 97%
inactive: [1]; at 1.2 µM -7% | [1]; at 3.7 µM -4% | [1]; at 11.0 µM 10% | [2]; at 1.2 µM -22% | [2]; at 3.7 µM -17% | [2]; at 11.0 µM -22% | [2]; at 33.0 µM -15% | [2]; at 100.0 µM 3% | [3]; at 1.2 µM -27% | [3]; at 3.7 µM -32% | [3]; at 11.0 µM -29% | [4]; at 1.2 µM -30% | [4]; at 3.7 µM -10% | [4]; [16] -23% | [4]; at 11.0 µM -6% | [4]; [17] 52% | [5]; at 1.2 µM -14% | [5]; at 3.7 µM -17% | [5]; [16] -43% | [5]; at 11.0 µM -4% | [5]; [17] 0% | [6]; at 1.2 µM -17% | [6]; at 3.7 µM -12% | [6]; at 11.0 µM 2% | [7]; [16] -15% | [8]; at 1.2 µM -24% | [8]; at 3.7 µM -20% | [8]; at 11.0 µM 4% | [9]; [16] 19% | [10]; at 1.2 µM -11% | [10]; at 3.7 µM -21% | [10]; [16] 0% | [10]; at 11.0 µM -3% | [11]; at 1.2 µM -1% | [11]; at 3.7 µM -2% | [11]; at 11.0 µM 4% | [12]; at 1.2 µM -41% | [12]; at 3.7 µM -34% | [12]; at 11.0 µM -22% | [13]; at 1.2 µM 34% | [13]; at 3.7 µM 32% | [13]; at 11.0 µM 39% | [14]; at 1.2 µM -5% | [14]; at 3.7 µM 0% | [14]; at 11.0 µM 7%

Nc1nc(Nc2ccccc2)nc(Nc2ccccc2)n1
inactive: [1]; at 1.2 µM -3% | [1]; at 3.7 µM -10% | [1]; at 11.0 µM -12% | [1]; at 33.0 µM -15% | [2]; at 1.2 µM 1% | [2]; at 3.7 µM -6% | [2]; at 11.0 µM 21% | [2]; at 33.0 µM 28% | [2]; at 100.0 µM 50% | [3]; at 1.2 µM -1% | [3]; at 3.7 µM -7% | [3]; at 11.0 µM -3% | [3]; at 33.0 µM 2% | [4]; at 1.2 µM -6% | [4]; at 3.7 µM -10% | [4]; [16] 4% | [4]; at 11.0 µM -6% | [4]; at 33.0 µM 11% | [4]; [17] 7% | [5]; at 1.2 µM -1% | [5]; at 3.7 µM 1% | [5]; [16] -2% | [5]; at 11.0 µM -1% | [5]; at 33.0 µM -2% | [5]; [17] 21% | [6]; at 1.2 µM 5% | [6]; at 3.7 µM 1% | [6]; at 11.0 µM 1% | [6]; at 33.0 µM 36% | [7]; [16] 3% | [7]; [17] 66% | [8]; at 1.2 µM -7% | [8]; at 3.7 µM -6% | [8]; at 11.0 µM -6% | [8]; at 33.0 µM -3% | [9]; [16] -4% | [9]; [17] 8% | [10]; at 1.2 µM -4% | [10]; at 3.7 µM -3% | [10]; [16] -5% | [10]; at 11.0 µM -8% | [10]; at 33.0 µM 5% | [10]; [17] 32% | [11]; at 1.2 µM -15% | [11]; at 3.7 µM -8% | [11]; at 11.0 µM -7% | [11]; at 33.0 µM 66% | [12]; at 1.2 µM -6% | [12]; at 3.7 µM -2% | [12]; at 11.0 µM -3% | [12]; at 33.0 µM 35% | [13]; at 1.2 µM -10% | [13]; at 3.7 µM -3% | [13]; at 11.0 µM 6% | [13]; at 33.0 µM 57% | [15]; [16] 0% | [15]; [17] 58% | [14]; at 1.2 µM -1% | [14]; at 3.7 µM 5% | [14]; at 11.0 µM 2% | [14]; at 33.0 µM 31%
active: [1]; at 100.0 µM 81% | [3]; at 100.0 µM 92% | [4]; at 50.0 µM 93.5% | [4]; at 100.0 µM 93% | [5]; at 50.0 µM 85.8% | [5]; at 100.0 µM 81% | [6]; at 100.0 µM 95% | [7]; at 50.0 µM 94% | [8]; at 100.0 µM 87% | [9]; at 50.0 µM 81.2% | [10]; at 50.0 µM 91.5% | [10]; at 100.0 µM 95% | [11]; at 100.0 µM 96% | [12]; at 100.0 µM 97% | [13]; at 100.0 µM 97% | [15]; at 50.0 µM 96.5% | [14]; at 100.0 µM 96%

CC[C@@]1(OC(=O)CN(C)C)C(=O)OCc2c1cc1n(c2=O)Cc2cc3ccccc3nc2-1
active: [1]; at 33.0 µM 85% | [1]; at 100.0 µM 93% | [2]; at 3.7 µM 79% | [2]; at 11.0 µM 92% | [2]; at 33.0 µM 95% | [2]; at 100.0 µM 97% | [3]; at 33.0 µM 90% | [3]; at 100.0 µM 97% | [4]; at 1.2 µM 81% | [4]; at 3.7 µM 95% | [4]; [16] 95% | [4]; at 11.0 µM 96% | [4]; at 33.0 µM 96% | [4]; [17] 97% | [4]; at 50.0 µM 96.8% | [4]; at 100.0 µM 97% | [5]; at 11.0 µM 89% | [5]; at 33.0 µM 94% | [5]; [17] 96% | [5]; at 50.0 µM 99% | [5]; at 100.0 µM 97% | [6]; at 33.0 µM 87% | [6]; at 100.0 µM 95% | [7]; [17] 95% | [7]; at 50.0 µM 93.6% | [8]; at 33.0 µM 73% | [8]; at 100.0 µM 87% | [9]; [17] 89% | [9]; at 50.0 µM 79.8% | [10]; at 33.0 µM 90% | [10]; [17] 93% | [10]; at 50.0 µM 93.7% | [10]; at 100.0 µM 96% | [11]; at 33.0 µM 84% | [11]; at 100.0 µM 93%
inactive: [1]; at 1.2 µM -1% | [1]; at 3.7 µM 1% | [1]; at 11.0 µM 23% | [2]; at 1.2 µM 42% | [3]; at 1.2 µM -1% | [3]; at 3.7 µM 1% | [3]; at 11.0 µM 32% | [5]; at 1.2 µM 2% | [5]; at 3.7 µM 23% | [5]; [16] 53% | [6]; at 1.2 µM 2% | [6]; at 3.7 µM 8% | [6]; at 11.0 µM 44% | [7]; [16] 38% | [8]; at 1.2 µM -7% | [8]; at 3.7 µM 2% | [8]; at 11.0 µM 31% | [9]; [16] 15% | [10]; at 1.2 µM -7% | [10]; at 3.7 µM -9% | [10]; [16] -3% | [10]; at 11.0 µM 41% | [11]; at 1.2 µM -1% | [11]; at 3.7 µM 10% | [11]; at 11.0 µM 28%
